Screens as filed in PubChem.
This is a sample that favours compounds with a hit; in the whole collection about 1.2% have one here.
PfHsp40 rescue: compounds rescuing yeast from Plasmodium falciparum HSP40 toxicity. 0.68% of 340,000 active. AID 504582. S. cerevisiae expressing PfHsp40, growth rescue, ATP luminescence. growth rescue, % at 12.5 µM; in the data active = growth rescue above about 28%, passing the limit was not always enough;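 note: yeast W303a lacking pdr1 and pdr3 grown in galactose medium; growth measured after three days at 30 °C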
FadD28 FP inh: M. tuberculosis FadD28 bisubstrate binding inhibition. inhibition, % at 12.5 µM. FadD28 bisubstrate probe binding, fluorescence polarization. AID 588549. 0.22% of 360,000 active; in the data active = inhibition above about 8.5%, passing the limit was not always enough
Y pestis TopoI: inhibitors of Yersinia pestis topoisomerase I; 0.064% of 360,000 active; activity, % at 10 µM; Y. pestis Topo-I cleavage product accumulation, plate reader; AID 504884; in the data active = activity above about 50%, passing the limit was not always enough
TcdB inh: TcdB glycohydrolase inhibition. 0.24% of 350,000 active. inhibition, % at 9.99 µM. TcdB glycohydrolase enzymatic assay, plate reader; in the data active = inhibition above about 10%
BioA inh: inhibitors of Mycobacterium tuberculosis BioA enzyme; purified M. tuberculosis BioA enzyme, plate reader; inhibition, % at 9.99 µM; 0.096% of 360,000 active; in the data active = inhibition above about 40%
PrP UTR inh: suppresses PrP 5' UTR mRNA reporter expression; cell-based PrP 5' UTR mRNA reporter, plate reader; inhibition, % (concentration not given with the values); 0.35% of 340,000 active; in the data active = inhibition above about 52%
Hits are given with their value; – = inactive; · = no result given; ! = not active in a repeat.

SMILES	PfHsp40 rescue	FadD28 FP inh	Y pestis TopoI	TcdB inh	BioA inh	PrP UTR inh
O=C(O)c1cc(-c2ccccc2Cl)n(-c2ccc(F)cc2)n1	–	–	–	–	–	–
NS(=O)(=O)c1ccc(Nc2nc(-c3ccc(O)cc3O)cs2)cc1	–	40.4	–	·	·	–
O=C(CN1/C(=C(/O)c2ccccc2)C(=O)c2ccccc2S1(=O)=O)c1ccccc1	79.8	–	–	·	–	–
CC1=NN(C(N)=S)C(=O)C1N=Nc1ccc(Cl)cc1 (stereo not given)	–	–	–	–	–	–
C[C@@H]1CN([C@@H](C)CO)S(=O)(=O)c2ccc(Br)cc2O[C@@H]1CN(C)Cc1ccc(C(=O)O)cc1	·	·	·	–	–	·
Clc1nc(-c2ccccn2)nc2scc(-c3ccccc3)c12	400	–	–	·	–	–
CCc1nnc(NC(=O)c2ccc(S(=O)(=O)N(CC)Cc3ccccc3)cc2)o1	172	–	–	·	–	–
CCS(=O)(=O)c1ccc(N=Nc2ccc(O)c3ncccc23)c(OC)c1	214	–	–	–	·	–
Cc1c(Cl)cccc1NC(=S)NCCC(c1ccccc1)c1ccccc1	54.4	–	–	·	–	–
COc1cc(/C=C2\SC(=Nc3ccc(Cl)c(C(=O)O)c3)NC2=O)c(Br)c(Br)c1O	–	15	–	–	–	–
CCN1[C@@H]2c3ccc(-c4ccccc4)c(=O)n3C[C@@H]2[C@@H](CO)[C@@H]1C(=O)NCc1ccccc1	·	·	·	–	–	·
COC(=O)c1ccc(NC(=O)Cn2c(-c3nonc3N)nc3ccccc32)cc1	–	–	–	–	·	–
COc1cc(C(=O)O/N=C2\C=CC(=O)C=C2C)cc(OC)c1OC	–	–	–	–	·	–
Cc1cc(C(C)(C)C)cc(CN2CCN(S(=O)(=O)c3cccs3)CC2)c1O	·	–	–	11	–	·
O=S(=O)(c1ccc(SCc2ccc(Cl)cc2)nc1)N1CCCC1	–	–	53.5	–	–	–
COc1cc2ccccc2cc1C(=O)N/N=C/c1cccs1	·	–	–	13	–	·
COc1cc2c(c(OC)c1OC)-c1ccc(OC)c(=O)cc1C(NC(=O)c1ccccc1)CC2 (stereo not given)	–	–	–	–	·	–
O=C(Nc1ccc(S(=O)(=O)Nc2ccc(F)cc2)cc1)c1ccc(CN2CCOCC2)cc1	–	–	–	–	·	–
O=C(NCc1ccccc1)c1ccc2nccnc2c1	31	–	–	–	–	–
CNC(C)C(=O)NC(C(=O)N1CCCC1C(=O)NNc1ccccc1)C(C)C (stereo not given)	–	–	–	–	–	–
O=C(NCc1ccccc1Cl)C1CCC(=O)N1Cc1ccc(F)cc1 (stereo not given)	·	–	–	–	–	–
NC(=O)c1sc2nc3c(c(-c4ccco4)c2c1N)CCCC3	–	–	–	–	–	–
C=CCn1c2ccccc2c(=O)c2cc(C#Cc3ccccn3)ccc21	29	–	–	–	–	–
CN1C(=O)c2cc(NC(=O)c3cnccn3)ccc2OC[C@@H]2O[C@@H](CC(=O)O)CC[C@@H]21	·	·	·	–	–	·
COc1ccc(CNC(=O)COc2ccc(F)cc2)cc1	–	–	–	–	–	–
SMILES	PfHsp40 rescue	FadD28 FP inh	Y pestis TopoI	TcdB inh	BioA inh	PrP UTR inh
C[C@H](CO)N1C[C@H](C)[C@@H](CN(C)Cc2ccc3c(c2)OCO3)Oc2ccc(NC(=O)Nc3ccc(C(F)(F)F)cc3)cc2CC1=O	·	·	·	–	–	·
COc1cccc(CC(=O)OCC(=O)Nc2c(C)nn(-c3ccccc3)c2C)c1	–	–	–	10.9	–	–
CCCCCCCC(=O)OCC(O)CO (stereo not given)	–	–	–	–	–	–
COc1ccc(NC(=O)N[C@@H]2CC[C@@H](CCNC(=O)c3cc(Cl)cc(Cl)c3)O[C@@H]2CO)cc1	·	·	·	–	–	·
C[C@H](CO)N1C[C@H](C)[C@@H](CN(C)S(=O)(=O)c2cccs2)Oc2ccc(NC(=O)Nc3ccc(C(F)(F)F)cc3)cc2C1=O	–	27	–	–	–	–
O=[N+]([O-])c1ccc(-c2cnc(SCc3ccccc3Cl)[nH]2)cc1	149	–	–	·	·	–
O=c1cc(-c2ccccc2Cl)oc2c(NS(=O)(=O)c3cc(Cl)cc(Cl)c3O)ccc(O)c12	–	13	–	·	–	–
C=CCn1c(C)cc(C(=O)COC(=O)CCc2cc(OC)c(OC)c(OC)c2)c1C	–	–	–	12.5	–	–
O=C(O)COc1ccccc1C(Nc1cccnc1)c1cc(Cl)c2cccnc2c1O (stereo not given)	106	–	–	·	·	–
C[C@@H]1CN([C@H](C)CO)C(=O)c2cc(NC(=O)CCCCCC(=O)Nc3ccccc3N)ccc2O[C@@H](C)CCCCO[C@@H]1CN(C)C(=O)C1CCCCC1	·	·	·	–	–	·
OCC[C@@H]1C[C@H](O)[C@@H](O)[C@]2(Cc3ccccc3CO2)O1	–	–	–	–	–	–
CCCNC(=O)[C@@H]1[C@@H](CO)[C@@H]2Cn3c(ccc(/C=C/c4ccccc4)c3=O)[C@@H]2N1CC	·	·	·	–	–	·
COC(=O)CC1C(=O)NCCN1C(=O)c1ccc(S(=O)(=O)N2CCOCC2)cc1 (stereo not given)	–	14	–	–	–	–
O=C(C[C@@H]1C[C@H]2c3cc(NS(=O)(=O)c4ccc(F)cc4)ccc3O[C@H]2[C@H](CO)O1)NCC1CC1	·	·	·	·	–	·
N=C1c2ccccc2CN1NC(=O)C1CC1	–	–	–	·	·	–
CCN1CCN(Cc2ccc(NC(=O)c3cc(NC(=O)C(=O)c4c[nH]c5ccccc45)cc(OC)c3)cc2C(F)(F)F)CC1	–	66!	–	–	–	–
ON=Cc1ccnc2ccccc12	·	–	–	–	–	·
COc1cccc(NC=C2C(=O)OC3(CCCCC3)OC2=O)c1	314	–	–	·	–	–
CO[C@@H]1CN(C)C(=O)c2cc(NC(=O)c3cnccn3)ccc2OC[C@H](C)N(C(C)=O)C[C@H]1C	·	·	·	–	–	·
Cc1ccc(/C=N/c2sc3c(c2C#N)CCC3)s1	43	–	–	·	–	–
COCCCNc1c2c3c(cccc3[nH]c1=O)C(=O)c1ccccc1-2	–	58	–	–	–	–
Oc1ccc(/C=N/N(Cc2ccccc2)c2ccccc2)c(O)c1O	42	16	–	–	·	–
CCOC(=O)c1cnc(-n2nc(C)cc2C)nc1NC1CCCC1	163	–	–	–	–	–
CCN(CC)c1ccc(/C=N/NC(=O)c2c(Cl)cnn2C)c(O)c1	546	–	–	·	·	–
O=S(=O)(Nc1ccn(-c2ccccc2)n1)c1ccc(Br)cc1	60.1	–	–	–	–	–
SMILES	PfHsp40 rescue	FadD28 FP inh	Y pestis TopoI	TcdB inh	BioA inh	PrP UTR inh
COc1cccc(C=O)c1OCCN1C(=O)c2ccccc2C1=O	–	–	–	–	65.2	–
Cc1cc2ncc(S(C)(=O)=O)c(N)n2n1	–	–	–	–	·	–
C[C@@H]1CCCCO[C@@H](CN(C)C(=O)NC2CCCCC2)[C@H](C)CN([C@H](C)CO)C(=O)c2cc(NS(=O)(=O)c3ccc(F)cc3)ccc2O1	·	·	·	–	–	·
CC(=O)c1ccccc1NC(=O)COC(=O)c1ccccc1NC(=O)c1ccccc1	–	–	–	–	·	–
Cc1cc(Cl)ccc1OCc1n[nH]c(=S)n1C1CCCCC1	80	–	–	·	–	–
Cc1ccc(C(=O)NC(=S)Nc2ccccc2C(F)(F)F)cc1C	32	–	–	·	–	–
